Experimental data published in the supplement of paper PMC6555819.

Assays:
Assay in all cases: PBM binding z-score (relative to random genomic background probes); higher = stronger binding; sequences stand for … in GC…GCGATTGACAGCGTAGAATGAAGG
[1] = test system: FXR:RXRa (NR concentration 270 nM, RXRa partner concentration 90 nM)
Outline: (§1)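 Each nuclear receptor dimer, without ligand, was incubated for 1 h on custom Agilent 4×180K protein-binding microarrays. Binding was detected with antibodies against each partner (one per run), and scanned fluorescence was regression-normalized. The binding z-scores are referenced to random human genomic background probes.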

[2] = test system: LXRa:RXRa (NR concentration 270 nM, RXRa partner concentration 90 nM)
Outline: as §1

[3] = test system: LXRa homodimer (NR concentration 270 nM)
Outline: as §1

[4] = test system: LXRb:RXRa (NR concentration 270 nM, RXRa partner concentration 90 nM)
Outline: as §1

[5] = test system: LXRb homodimer (NR concentration 270 nM)
Outline: as §1

[6] = test system: PPARa:RXRa (NR concentration 270 nM, RXRa partner concentration 90 nM)
Outline: as §1

[7] = test system: PPARg:RXRa (NR concentration 180 nM, RXRa partner concentration 90 nM)
Outline: as §1

[8] = test system: PPARg:RXRa 270nM:90nM, anti-RXR (NR concentration 270 nM, RXRa partner concentration 90 nM)
Outline: as §1

[9] = test system: PPARg:RXRa 30nM:10nM, anti-RXR (NR concentration 30 nM, RXRa partner concentration 10 nM)
Outline: as §1

[10] = test system: PPARg:RXRa 90nM:30nM, anti-RXR (NR concentration 90 nM, RXRa partner concentration 30 nM)
Outline: as §1

[11] = test system: PPARg:RXRa DBDmut IVT, anti-RXR (DBD mutation: RXRa K156A/R161A, NR concentration 270 nM, RXRa partner concentration 90 nM)
Outline: as §1

[12] = test system: PPARg:RXRa IVT, anti-PPARg (NR concentration 270 nM, RXRa partner concentration 90 nM)
Outline: as §1

[13] = test system: PPARg DBDmut:RXRa IVT, anti-PPARg (DBD mutation: PPARg1 K132A/R137A, NR concentration 270 nM, RXRa partner concentration 90 nM)
Outline: as §1

[14] = test system: PPARg DBDmut IVT, anti-PPARg (DBD mutation: PPARg1 K132A/R137A, NR concentration 270 nM)
Outline: as §1

[15] = test system: PPARg homodimer (NR concentration 180 nM)
Outline: as §1

[16] = test system: PXR:RXRa (NR concentration 270 nM, RXRa partner concentration 90 nM)
Outline: as §1

[17] = test system: PXR homodimer (NR concentration 270 nM)
Outline: as §1

[18] = test system: RARa:RXR (NR concentration 270 nM, RXRa partner concentration 90 nM)
Outline: as §1

[19] = test system: RARa homodimer (NR concentration 270 nM)
Outline: as §1

[20] = test system: RARb:RXRa (NR concentration 270 nM, RXRa partner concentration 90 nM)
Outline: as §1

Sequence	PBM binding z-score [1]	PBM binding z-score [2]	PBM binding z-score [3]	PBM binding z-score [4]	PBM binding z-score [5]	PBM binding z-score [6]	PBM binding z-score [7]	PBM binding z-score [8]	PBM binding z-score [9]	PBM binding z-score [10]	PBM binding z-score [11]	PBM binding z-score [12]	PBM binding z-score [13]	PBM binding z-score [14]	PBM binding z-score [15]	PBM binding z-score [16]	PBM binding z-score [17]	PBM binding z-score [18]	PBM binding z-score [19]	PBM binding z-score [20]
CCTTACGAGTCACTGACAGGTTATAGCATTTGGA	0.777	1.14	0.907	1.29	0.779	0.873	0.529	0.102	0.331	0.375	0.816	0.0297	1.14	0.808	1.1	0.7	0.734	1.15	1.48	0.807
ACTATTAGTTGAGACGAGGGCGACCGATAGGTTG	0.0775	-0.2	0.0498	-0.401	8.35e-05	-0.485	0.629	-0.198	0.0514	-0.0518	0.0234	-0.184	0.772	0.784	0.303	0.205	0.117	0.144	0.456	0.332
CCTATTAGTTGACCATAAGGGCAACCGCAGCTCG	1.1	0.581	0.369	0.306	0.642	0.449	0.36	0.368	-0.191	0.0579	0.361	0.808	0.402	0.299	0.816	0.705	1.05	0.896	1.78	1.54
CTACCAAGGTGAACAAGGTCCTTGATTACTATTC	0.682	0.376	-0.214	0.744	-0.587	1.57	0.578	0.855	-0.122	0.296	2.33	2.45	0.391	-0.0815	0.182	0.728	0.218	0.944	-0.035	1.64
CTACGAAGGTGAACAAGGTCGTTGATTACTATTC	1.63	1.54	0.18	1.91	-0.34	2.66	0.958	1.03	-0.0387	0.552	2.27	2.28	0.435	0.389	0.63	2.98	1.39	2.46	0.451	2.33
GATTCAGGGTCAAGGCCAGAGTACGCGTATTGAT	6.98	5.3	0.175	4.43	0.317	6.12	6.43	6.72	3.1	5.41	3.79	4.63	1.51	0.0606	3.59	4.81	0.452	5.58	0.724	4.92
